Consider seven compounds from PubChem BioAssay (EPA / NIEHS).

Each structure is given as a SMILES string. Activity calls are given as the source filed them. Rule for the calls: active = hit-call score of the fitted dose curve at least 0.9, where 1 is the maximum; inactive = score below 0.9.

Read-out in experiment [1]: Tissue plasminogen activator (tPA), PLAT (gene 5327)
Kind of experiment: BSK_BE3C_tPA: BioMAP Diversity Plus: BE3C Assay for Tissue plasminogen activator (tPA) Biomarker Activity (AID 2283041).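 Note: tPA level quantified by ELISA one day after compound addition.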 Particulars: primary human bronchial epithelial cells; actives raise or lower the signal. In a few lines: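 Using human lung primary bronchial epithelial cells, tPA was measured by ELISA 24 h after dosing; data fitted relative to DMSO.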

Read-out in experiment [2]: Interleukin-8 (IL8), CXCL8 (gene 3576)
Kind of experiment: BSK_CASM3C_IL8: BioMAP Diversity Plus: CASM3C Assay for Interleukin-8 (IL8) Biomarker Activity (AID 2283042).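 Note: IL-8 protein level quantified by ELISA.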 The note with it: primary human coronary artery smooth muscle cells; actives raise or lower the signal.

Read-out in experiment [3]: Human Leukocyte Antigen - DR isotype (HLADR), HLA-DRA (gene 3122)
Briefly: BSK_CASM3C_HLADR: BioMAP Diversity Plus: CASM3C Assay for Human Leukocyte Antigen - DR isotype (HLADR) Biomarker Activity (AID 2283043).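 Note: cell-surface HLA-DR protein level quantified by ELISA.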 Particulars: primary human coronary artery smooth muscle cells; actives raise or lower the signal.

Read-out in experiment [4]: Macrophage colony-stimulating factor (MCSF), CSF1 (gene 1435)
Kind of experiment: BSK_CASM3C_MCSF: BioMAP Diversity Plus: CASM3C Assay for Macrophage colony-stimulating factor (MCSF) Biomarker Activity (AID 2283044).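 Note: M-CSF protein amount quantified by ELISA after 24 h exposure.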 The note with it: primary human coronary artery smooth muscle cells; actives raise or lower the signal.

Read-out in experiment [5]: Low-density lipoprotein receptor (LDLR), LDLR (gene 3949)
Kind of experiment: BSK_CASM3C_LDLR: BioMAP Diversity Plus: CASM3C Assay for Low-density lipoprotein receptor (LDLR) Biomarker Activity (AID 2283045).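 Note: LDLR protein level on the cell surface quantified by ELISA.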 The note with it: primary human coronary artery smooth muscle cells; actives raise or lower the signal.

Read-out in experiment [6]: Monocyte Chemoattractant Protein-1 (MCP1), CCL2 (gene 6347)
Kind of experiment: BSK_CASM3C_MCP1: BioMAP Diversity Plus: CASM3C Assay for Monocyte Chemoattractant Protein-1 (MCP1) Biomarker Activity (AID 2283046).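 Note: MCP-1 level quantified by ELISA 24 h after dosing.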 The note with it: primary human coronary artery smooth muscle cells; actives raise or lower the signal.

Experiment [7] is described as follows: BSK_CASM3C_Proliferation: Cell Proliferation Assessment in the BioMAP Diversity Plus: CASM3C Assay (AID 2283047).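 Note: sulforhodamine B total protein stain as relative cell number at 560 nm; sub-confluent cells exposed 48 h before staining; fitted both ways against DMSO so gain or loss of cell number.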 The note with it: primary human coronary artery smooth muscle cells.
Read-out in experiment [8]: Monokine induced gamma interferon (MIG), CXCL9 (gene 4283)
Briefly: BSK_CASM3C_MIG: BioMAP Diversity Plus: CASM3C Assay for Monokine induced gamma interferon (MIG) Biomarker Activity (AID 2283048).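 Note: MIG protein level measured by ELISA.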 The note with it: primary human coronary artery smooth muscle cells; actives raise or lower the signal.

Read-out in experiment [9]: serum amyloid A (SAA), SAA1 (gene 6288)
Briefly: BSK_CASM3C_SAA: BioMAP Diversity Plus: CASM3C Assay for serum amyloid A (SAA) Biomarker Activity (AID 2283049).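 Note: SAA protein level quantified by ELISA.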 The note with it: primary human coronary artery smooth muscle cells; actives raise or lower the signal.

A short description of experiment [10]: BSK_CASM3C_SRB: Viability Assessment in the BioMAP Diversity Plus: CASM3C Assay (AID 2283050).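 Note: cells exposed to compound for 24 h.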 Particulars: primary human coronary artery smooth muscle cells.
Read-out in experiment [11]: Thrombomodulin, THBD (gene 7056)
Briefly: BSK_CASM3C_Thrombomodulin: BioMAP Diversity Plus: CASM3C Assay for Thrombomodulin Biomarker Activity (AID 2283051).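 Note: thrombomodulin protein level measured by ELISA 24 h after dosing.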 The note with it: primary human coronary artery smooth muscle cells; actives raise or lower the signal.

Read-out in experiment [12]: Tissue Factor, F3 (gene 2152)
Briefly: BSK_CASM3C_TissueFactor: BioMAP Diversity Plus: CASM3C Assay for Tissue Factor Biomarker Activity (AID 2283052).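 Note: cell surface tissue factor protein level read by ELISA.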 Particulars: primary human coronary artery smooth muscle cells; actives raise or lower the signal.

Read-out in experiment [13]: Interferon-gamma inducible Protein 10 (IP10), CXCL10 (gene 3627)
Briefly: BSK_hDFCGF_IP10: BioMAP Diversity Plus: hDFCGF Assay for Interferon-gamma inducible Protein 10 (IP10) Biomarker Activity (AID 2283053). Particulars: primary human foreskin fibroblasts; actives raise or lower the signal. In short, it runs like this:
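Chemical-treated human skin fibroblasts (primary) were sampled at 24 h for IP-10 by ELISA. Both increases and decreases relative to DMSO were scored.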

Read-out in experiment [14]: Urokinase-type plasminogen activator receptor (uPAR), PLAUR (gene 5329)
Kind of experiment: BSK_CASM3C_uPAR: BioMAP Diversity Plus: CASM3C Assay for Urokinase-type plasminogen activator receptor (uPAR) Biomarker Activity (AID 2283054).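 Note: cell-surface uPAR protein level quantified by ELISA.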 Particulars: primary human coronary artery smooth muscle cells; actives raise or lower the signal.

Read-out in experiment [15]: Vascular cell adhesion molecule 1 (VCAM1), VCAM1 (gene 7412)
Kind of experiment: BSK_CASM3C_VCAM1: BioMAP Diversity Plus: CASM3C Assay for Vascular cell adhesion molecule 1 (VCAM1) Biomarker Activity (AID 2283055).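 Note: VCAM-1 protein level quantified by ELISA on the cells.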 Particulars: primary human coronary artery smooth muscle cells; actives raise or lower the signal.

Read-out in experiment [16]: Collagen III, COL3A1 (gene 1281)
Briefly: BSK_hDFCGF_CollagenIII: BioMAP Diversity Plus: hDFCGF Assay for Collagen III Biomarker Activity (AID 2283056). The note with it: primary human foreskin fibroblasts; actives raise or lower the signal. In short, it runs like this:
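Human foreskin fibroblast primary cultures sampled 24 h after dosing; Collagen III quantified by ELISA. Signal fitted bidirectionally against DMSO baseline.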

Read-out in experiment [17]: Epidermal growth factor receptor (EGFR), EGFR (gene 1956)
Briefly: BSK_hDFCGF_EGFR: BioMAP Diversity Plus: hDFCGF Assay for Epidermal growth factor receptor (EGFR) Biomarker Activity (AID 2283057). The note with it: primary human foreskin fibroblasts; actives raise or lower the signal. In short, it runs like this: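 Cell-based multiplexed assay in primary human foreskin fibroblasts. EGFR is read by ELISA 24 h after treatment and compared with DMSO controls.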

Read-out in experiment [18]: Interleukin-8 (IL8), CXCL8 (gene 3576)
Kind of experiment: BSK_hDFCGF_IL8: BioMAP Diversity Plus: hDFCGF Assay for Interleukin-8 (IL8) Biomarker Activity (AID 2283058). Particulars: primary human foreskin fibroblasts; actives raise or lower the signal. In a few lines: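 Primary human foreskin fibroblasts (hDFCGF system) dosed with chemical; IL-8 measured by ELISA 24 hours later. Bidirectional curve fitting relative to DMSO baseline; cytotoxicity tracked in parallel cultures by SRB total protein staining.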

Read-out in experiment [19]: Macrophage colony-stimulating factor (MCSF), CSF1 (gene 1435)
Briefly: BSK_hDFCGF_MCSF: BioMAP Diversity Plus: hDFCGF Assay for Macrophage colony-stimulating factor (MCSF) Biomarker Activity (AID 2283060). Particulars: primary human foreskin fibroblasts; actives raise or lower the signal. In a few lines:
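Human foreskin fibroblast primary cultures; M-CSF measured by ELISA 24 hours after chemical dosing. Bidirectional fitting relative to DMSO, with overt cytotoxicity tracked by parallel SRB total-protein staining (0.1% SRB, 10% TCA fixation, 560 nm).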

Experiment [20] is described as follows: BSK_hDFCGF_Proliferation: Cell Proliferation Assessment in the BioMAP Diversity Plus: hDFCGF Assay (AID 2283059).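 Note: curves fitted for both rise and fall of signal versus DMSO baseline.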 Particulars: primary human foreskin fibroblasts. In a few lines:
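This proliferation readout used SRB total-protein staining of human foreskin fibroblasts […], normalized to DMSO with bidirectional curve fitting.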

For the compound `CCOC(N)=O`, the result in experiment [1], in experiment [2], in experiment [3], in experiment [4], in experiment [5] and in experiment [6] was inactive. Besides, the outcome in [7], in [8], in [9], in experiment [10], in experiment [11] and in experiment [12] was inactive. The result in experiment [13], in experiment [14], in [15], in experiment [16], in experiment [17] and in experiment [18] was inactive. Further, the result in experiment [19] was inactive.

The AC50 is the concentration at which the activity in the assay is half-maximal. On to `O=C1CN(N=Cc2ccc([N+](=O)[O-])o2)C(=O)N1`, for which the outcome in [1], in experiment [2], in experiment [3], in experiment [4], in experiment [5] and in experiment [6] was inactive. The result in [7], in [8], in [9], in [10], in experiment [11] and in experiment [12] was inactive. Moreover, the outcome in experiment [13], in [14], in experiment [15], in [16], in experiment [17] and in experiment [18] was inactive. Further, in [19], the result was inactive. Further, the AC50 in experiment [20] was 30.6 µM (active).

Consider `Cn1cc[nH]c1=S`, for which the result in [1], in experiment [2], in [3], in [4], in [5] and in experiment [6] was inactive. In addition, the result in [7], in experiment [8], in experiment [9], in [10], in experiment [11] and in experiment [12] was inactive. Also, the result in experiment [13], in [14], in [15], in experiment [16], in experiment [17] and in experiment [18] was inactive. Moreover, the result in experiment [19] was inactive.

With `O=C(NO)C1(NS(=O)(=O)c2ccc(Oc3ccc(F)cc3)cc2)CCOCC1`, the outcome in [1], in [2], in [3], in experiment [4], in experiment [5] and in experiment [6] was inactive. The result in experiment [7], in experiment [8], in experiment [9], in experiment [10], in experiment [11] and in experiment [12] was inactive. In addition, the result in [13], in [14], in [15], in experiment [16], in experiment [17] and in experiment [18] was inactive. Besides, the outcome in experiment [20] and in experiment [19] was inactive.

Take `CCCCCCCCCC`: the outcome in experiment [1], in [2], in [3], in [4], in experiment [5] and in experiment [6] was inactive. Also, the result in experiment [7], in experiment [8], in [9], in [10], in experiment [11] and in experiment [12] was inactive. The outcome in experiment [13], in experiment [14], in experiment [15], in [16], in experiment [17] and in experiment [18] was inactive. The outcome in experiment [20] and in [19] was inactive.

For the compound `CC(C)CC(C)O` (configuration not stated), the result in experiment [1], in experiment [2], in [3], in experiment [4], in [5] and in [6] was inactive. For the same compound, the result in [7], in experiment [8], in experiment [9], in experiment [10], in [11] and in [12] was inactive. Moreover, the outcome in [13], in [14], in experiment [15], in experiment [16], in experiment [17] and in experiment [18] was inactive. Besides, the outcome in experiment [19] was inactive.

As to `OCCNCCO`, the result in [1], in [2], in [3], in [4], in experiment [5] and in experiment [6] was inactive. In addition, the result in [7], in experiment [8], in experiment [9], in experiment [10], in experiment [11] and in [12] was inactive. The outcome in [13], in [14], in experiment [15], in experiment [16], in experiment [17] and in experiment [18] was inactive. In addition, the result in experiment [20] and in experiment [19] was inactive.
